Each structure is given as a SMILES string. Compounds without any hit were thinned out: in the full panel of roughly 83,000, 20% have a hit.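 The endpoint reported here, percent growth, reads 100 for growth as untreated, 0 for no net growth and -100 for all cells dead.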 Values without a mark were called inactive. Active and inactive are the calls of the source.

The test has as its system PC-3 prostate. In words: NCI-60 one-dose screen, 48 h (100 = growth as untreated, 0 = no growth, -100 = all killed). The conditions noted are these: 10 µM. The method, then: Growth inhibition of the PC-3 human tumor cell line is measured as a screen for anti-cancer activity. Cells are grown in 96 well plates and exposed to the test compound for 48 hours. Compounds are tested at a single concentration, which is 10^-5 M for most compounds. The reported endpoint is percent growth (GI% or GIPRCNT), where numbers from 0 - 100% represent growth inhibition, and numbers from -100% - 0 represent cell death. For example, a value of 40 represents 60% growth inhibition. A value of 0 means no net growth occurred over the course of the experiment. A value of -40 indicates 40% of cells at the beginning of the experiment died by the end of the experiment. A value of -100 means all cells are dead at the end of the experiment.
NCI-60 Human Tumor Cell Lines Screen was performed using the standard one-dose NCI protocol, which is described in more detail at https://dtp.cancer.gov/discovery_development/nci-60/default.htm.
Compounds with GIPRCNT values below 10 were considered active. Activity score was based on GIPRCNT using the following formula: […]
Score is 0 for GIPRCNT values of 100 or above, 50 for GIPRCNT values of 0, and 100 for GIPRCNT values of -100.
As for `COc1ccc(-c2nc(-c3ccccc3)c(-c3ccccc3)[nH]2)cc1OC1CCCC1`, the growth was 50.1%.

`O=C(O)CN1C(=O)C=CC1=O`: the growth was 99.8%.

Regarding `O=[N+]([O-])c1cc2ncccc2c2ncccc12`, the growth was 77.8%.

Regarding `C=CCNC(=S)NN`, the growth was 58.4%. The same measure for `CCN(CC)CC(O)CNc1ccnc2cc(Cl)c(Cl)cc12` (stereo not given): 80%; for `CC(=O)N(O)c1ccc(/C=C/c2ccccc2)cc1`: 36.1%.

Consider `Cc1nnc2c3nnc(-c4ccc(Cl)cc4)n3c3ccccc3n12`, for which the growth is 91.8%.

As to `N#Cc1cnc2ccc(NCc3cnc[nH]3)cc2c1Nc1ccc(F)c(Cl)c1`, the growth is 70.1%. Regarding `c1ccc(C2CCCCC2)c(OCCCCCN2CCNCC2)c1`, the growth was 43.6%.

With `COc1ccc(Cn2cc3c(c2-c2ccccc2)CC(C)(C)c2cnoc2-3)cc1`, the growth was 28.8%. Consider `COc1cc(CSc2nc3ccc(C)cc3c(=O)n2Cc2ccccc2)cc(OC)c1OC`, for which the growth was 45.9%. The same measure for `C#CCNCCN1C(=O)c2ccc3c4c(ccc(c24)C1=O)C(=O)N(CCNCC#C)C3=O`: 47.7%.

`NC1CCC(Nc2nc(NCc3ccc(-c4ccco4)nc3)c3ncn(C4CCCC4)c3n2)CC1` (stereo not given): the growth was -1.27% (active).

For `COc1ccc(N2CCN(c3nc(-c4ccccc4)c(C#N)c(=O)[nH]3)CC2)cc1`, the growth was 87.2%. Turning to `O=C1NN(c2ccccc2)C(c2cccnc2)=N/C1=C\c1cccnc1`, the growth was 92.1%.

`Fc1ccc(-c2cc(C(Cl)Cl)no2)cc1`: the growth was 93%. On to `COC(=O)[C@]12CC[C@@H](C)[C@H](C)[C@@H]1C1=CC[C@@H]3[C@@]4(C)C/C(=N\O)[C@H](O)[C@@]5(C)COC(=C45)C[C@@]3(C)[C@]1(C)CC2`, for which the growth was -81.5% (active). As to `CC1(C)Cc2c(cn(Cc3ccccc3)c2-c2ccccc2)-c2oncc21`, the growth is 86.2%. Regarding `CCOC(=O)c1cc(-c2ccccc2)nc(N)n1`, the growth was 96.6%.

With `COc1ccccc1Cn1cc2c(c1-c1ccccc1)CCc1cnoc1-2`, the growth was 29.9%. Regarding `COc1ccc(C(=O)/C=C/c2cc(-c3ccc4c(c3)OCO4)n[nH]2)cc1OC`, the growth was 48.4%. The value for `COc1cc(/C=C/C(=O)c2cc(-c3ccccc3)ccc2O)cc(OC)c1OC` was 49.4%; that for `CCOC(=S)Sc1ccc([N+](=O)[O-])cc1[N+](=O)[O-]` was 83.7%. The value for `Cn1c(N)c(N=Cc2ccccc2)c(=O)n(C)c1=O` was 105%; that for `COc1ccc(CCc2nc3cc(-c4c(C)noc4C)ccc3n2CCN2CCOCC2)cc1` was 11.8%. The same measure for `COc1cc(Cl)cc(-c2nn(-c3cccc(NC(=O)Nc4cccc(C(F)(F)F)c4)c3)cc2-c2ccncc2)c1`: -9.92% (active); for `COc1ccc2c(c1)/C(=C/c1cc(OC)c(OC)c(OC)c1)C(=O)N2C`: 38.3%.

In the case of `COc1cc(-c2cc(-c3ccc(C)cc3)nc3nc(N)[nH]c(=O)c23)ccc1Oc1ccnc2cc(Cl)ccc12`, the growth was 70.5%. Take `CC(Oc1ccc(Cl)cc1)c1ccccc1` (stereo not given): the growth was 93.4%. The value for `COc1cccc(C(=O)NNc2nc(N3CCN(C4CCCCC4)CC3)nc(N3CCN(C(c4ccccc4)c4ccccc4)CC3)n2)c1` was 21%. As for `COc1ccc(-c2nsc3c2NC(=O)CC3c2ccc(Cl)cc2)cc1` (stereo not given), the growth was 82%. The value for `Cc1ccc2nc(-c3ccc(OCC(=O)N=Nc4c(O)[nH]c5ccccc45)cc3)[nH]c2c1` was 7.33% (active). Consider `Cc1ccc(-c2cc(C(=O)Nc3ccc(S(=O)(=O)N4CCCCC4)cc3)[nH]n2)c(O)c1`, for which the growth was 51.8%. Regarding `O=C1/C(=C/c2ccc(O)cc2)CSc2ccc(Cl)cc21`, the growth was 58.9%. The value for `FC(F)(F)c1ccc(-c2cnc(Br)nc2NC2CCCCCC2)cc1` was 5.8% (active). The same measure for `O=c1oc2c3ccc4cnccc4c3[nH]c2c2ccccc12`: 71.4%; for `CCCCn1c(=O)[nH]c(N)c(C(c2ccc(Cl)cc2)c2c(N)[nH]c(=O)n(CCCC)c2=O)c1=O`: 32%; for `COc1ccc2oc(=O)cc(C3c4ccc([nH]4)C(c4cc(=O)oc5ccc(OC)cc45)c4ccc([nH]4)C(c4cc(=O)oc5ccc(OC)cc45)c4ccc([nH]4)C(c4cc(=O)oc5ccc(OC)cc45)c4ccc3[nH]4)c2c1` (stereo not given): 30.4%. As to `CCNC1(NC#N)CCCCC1`, the growth was 95%. The same measure for `COc1ccc(-c2nnc(SC/C(=N\O)c3ccccc3)o2)cc1`: 86.8%.

Values taken from PubChem BioAssay (NCI).
